“And” between values parts separate entries of the source, which are not always exact repeats. Equal values may be shown once.
target: Beta-2 adrenergic receptor (Homo sapiens) (UniProt P07550); test: beta2AR agonists driving receptor internalization, pilot screen, cell-based, FAP fluorogen, flow cytometry, validation set (AID 504459); settings: Am2.2-beta2AR cells, FAP surface receptor flow cytometry; at 10 µM; stronger effect = higher value;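 further: agonist-driven loss of surface beta2AR via internalization measured by FAP dye flow cytometry; reference of the scale not given here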
Sequence (P07550 whole entry, looked up): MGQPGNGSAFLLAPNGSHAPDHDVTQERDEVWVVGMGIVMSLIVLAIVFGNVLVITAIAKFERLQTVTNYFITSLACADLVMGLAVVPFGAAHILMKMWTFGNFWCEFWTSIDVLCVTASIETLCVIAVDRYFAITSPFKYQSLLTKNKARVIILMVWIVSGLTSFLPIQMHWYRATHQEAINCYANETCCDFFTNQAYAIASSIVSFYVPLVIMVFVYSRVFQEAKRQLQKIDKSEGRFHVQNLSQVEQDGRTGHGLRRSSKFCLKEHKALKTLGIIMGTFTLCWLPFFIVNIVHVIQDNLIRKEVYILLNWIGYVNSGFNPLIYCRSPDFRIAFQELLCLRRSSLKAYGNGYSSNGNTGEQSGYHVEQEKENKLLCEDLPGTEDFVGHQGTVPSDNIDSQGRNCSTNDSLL

response, inactive:
S=C(NCCOCCOCCNC(=S)Nc1ccccc1)Nc1ccccc1 2.38%, Cc1ccc(CN2CCN(Cc3cn[nH]c3C3CCCCC3)CC2CCO)cc1 (stereo not drawn) -22.7%, OCCC1CN(Cc2ccccc2-c2ccco2)CCN1C1CCCC1 (stereo not drawn) -21.4%, COc1ccc2oc(-c3ccco3)cc(=O)c2c1 -0.39%, Nc1nc2c(nc(SCc3ccccc3Br)n2C2OC(CO)C(O)C2O)c(=O)[nH]1 (stereo not drawn) 17.9%, O=C(CCC(=O)NCCO)NCCO -19.9%, Cc1cc(=O)[nH]c(=S)[nH]1 -11.1%, CN(C)C(=O)Oc1cccc([N+](C)(C)C)c1 -26.2% and -0.74%, COc1cc(/C=C/C(=O)O)cc(S(=O)(=O)NCCCO)c1OC 8.94%, COC(=O)c1sccc1NC(=O)Nc1ccccc1F 2%, CC1(C)C(=O)OC(/C=C\c2ccccc2)C(C)(C)C1=O (stereo not drawn) -19.9%, O=C(/C=C/c1ccc(F)cc1)NC(=S)N1CCCCC1c1cccnc1 (stereo not drawn) -15.6%, COc1cc2c(cc1OC)C1(CCCC1)CNC2c1cccc([N+](=O)[O-])c1 (stereo not drawn) 23.6%, O=C(NCCO)c1ccc(Cl)c(Cl)c1 -1.25%, N#C/C(=C\c1ccc(O)c(O)c1)C(=O)NCCCc1ccccc1 13.4%, CSCC[C@H](NC(=O)OC(C)(C)C)C(=O)N1CCC(C(=O)N[C@@H](C)C(=O)O)CC1 6.5%, Cc1cc(-c2nn(-c3ccccc3F)cc2CN2CCCC(O)C2)c(C)s1 (stereo not drawn) -40.3%, COCCCNc1nc2c([nH]1)c(=O)[nH]c(=O)n2C -17.8%, CC(C)Oc1ccc2c(=O)c(-c3ccccc3)coc2c1 1.13%, O=C(Nc1cccc(Oc2c(F)c(F)c(F)c(F)c2F)c1)N1C[C@@H]2C[C@@H](C1)c1cccc(=O)n1C2 -14.9%, CCCCC[C@H](O)/C=C/C1=C(CCCCCCC(=O)O)C(=O)CC1 2.65%, CC(=O)OC[C@H]1O[C@@H](Sc2cccc3cccnc23)[C@H](OC(C)=O)[C@@H](OC(C)=O)[C@H]1OC(C)=O -27.5%, COc1cc(OC)cc(C(C)=O)c1 -14.6%, Nc1ccc2nc(Cc3ccccc3)[nH]c2c1 10.6%, COc1ccc2c(c1)[N+](C)(C)C(C)(C)C=C2C -8.39%, COc1ccc(CCN(C)Cc2nc(Cc3ccc(OC)c(OC)c3)no2)cc1OC -13.9%, N=c1c[n+](N2CCOCC2)[n-]o1 -6.36%, CCCc1cc(=O)[nH]c(=S)[nH]1 -3.16%, COC(=O)c1ccccc1NC(=O)c1ccc(COc2ccc3c(c2)CCC3)cc1 -3.71%, CC1(C)Cc2ccccc2-c2nc(-c3ccccc3)oc(=O)c21 -10.1%, Cc1cc(=O)oc2c(CN(C)Cc3ccccc3)c(O)ccc12 0.85%, CC1=NN(c2ccccc2)C(=O)C1 3.52%, CCOc1ccc2ccccc2c1C(=O)N[C@@H]1C(=O)N2[C@@H]1SC(C)(C)[C@@H]2C(=O)O 1.55%, O=C1CC2(CCCC2)CC(=O)N1CCCCN1CCN(c2ncccn2)CC1 -19.5%, Cc1ccc(C2=NOC(=O)/C2=C\C=C\c2ccccc2)cc1 34%, COc1ccc2c3c([nH]c2c1)C1(NCC3)C(=O)Nc2ccccc21 (stereo not drawn) -10.9%, CC1(C)S[C@@H]2[C@H](NC(=O)Cc3ccccc3)C(=O)N2[C@H]1C(=O)O -19.9%, COc1cc2cc(C(=O)O)[nH]c2c(OC)c1OC -2.07%, Clc1cc(-c2ccc(/C=N/n3cnnc3)o2)ccc1Br -6.37%

target: AP-2 complex subunit beta (Homo sapiens) (UniProt P63010); test: inhibitors of arrestin peptide binding to AP2, pilot screen, biochemical, validation set, GST-AP2 beads, flow cytometry (AID 504541;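 active means inhibition above 54%, about 3 SD of non-fluorescent compounds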;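 further: AP2 carries R879A mutation and is captured from E. coli lysate; bead-bound FITC arrestin peptide fluorescence measuring arrestin peptide binding to AP2; 0% = DMSO wells and 100% = excess unlabeled arrestin peptide control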); settings: FITC arrestin peptide, at 10 µM, stronger effect = higher value, AP2 beta2 appendage fragment, R879A mutant
Sequence (P63010 whole entry, looked up, the tested form may be a part, one chain of several): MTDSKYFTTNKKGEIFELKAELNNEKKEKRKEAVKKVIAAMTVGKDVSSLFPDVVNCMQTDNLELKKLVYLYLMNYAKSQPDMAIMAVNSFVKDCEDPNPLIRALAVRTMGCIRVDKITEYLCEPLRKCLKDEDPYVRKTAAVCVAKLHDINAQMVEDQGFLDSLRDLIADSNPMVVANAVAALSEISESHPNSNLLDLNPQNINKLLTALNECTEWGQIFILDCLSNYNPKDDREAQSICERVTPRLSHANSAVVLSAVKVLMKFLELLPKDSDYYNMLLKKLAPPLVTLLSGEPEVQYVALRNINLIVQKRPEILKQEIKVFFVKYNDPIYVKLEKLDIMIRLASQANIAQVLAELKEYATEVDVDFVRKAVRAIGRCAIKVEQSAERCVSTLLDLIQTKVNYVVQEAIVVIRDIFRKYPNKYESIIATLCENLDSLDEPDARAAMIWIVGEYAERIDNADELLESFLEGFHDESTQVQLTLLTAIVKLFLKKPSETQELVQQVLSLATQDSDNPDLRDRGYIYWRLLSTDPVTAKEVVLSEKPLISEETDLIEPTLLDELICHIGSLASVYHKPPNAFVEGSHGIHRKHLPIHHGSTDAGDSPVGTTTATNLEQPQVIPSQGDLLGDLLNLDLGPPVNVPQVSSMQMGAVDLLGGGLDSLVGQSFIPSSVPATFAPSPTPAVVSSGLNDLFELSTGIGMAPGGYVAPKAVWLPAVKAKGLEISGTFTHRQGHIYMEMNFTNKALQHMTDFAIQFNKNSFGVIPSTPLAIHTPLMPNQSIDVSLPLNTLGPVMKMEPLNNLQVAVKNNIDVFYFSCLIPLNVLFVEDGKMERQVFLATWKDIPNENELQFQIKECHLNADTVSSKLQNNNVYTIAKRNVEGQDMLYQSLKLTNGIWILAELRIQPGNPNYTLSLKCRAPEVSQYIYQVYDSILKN

inhibition, inactive:
S=C(NCCOCCOCCNC(=S)Nc1ccccc1)Nc1ccccc1 -17%, Cc1ccc(CN2CCN(Cc3cn[nH]c3C3CCCCC3)CC2CCO)cc1 (stereo not drawn) 7.73%, OCCC1CN(Cc2ccccc2-c2ccco2)CCN1C1CCCC1 (stereo not drawn) -16.3%, COc1ccc2oc(-c3ccco3)cc(=O)c2c1 -28.7%, Nc1nc2c(nc(SCc3ccccc3Br)n2C2OC(CO)C(O)C2O)c(=O)[nH]1 (stereo not drawn) 26.3%, O=C(CCC(=O)NCCO)NCCO -1.09%, Cc1cc(=O)[nH]c(=S)[nH]1 -0.05%, CN(C)C(=O)Oc1cccc([N+](C)(C)C)c1 -12.1% and 15%, COc1cc(/C=C/C(=O)O)cc(S(=O)(=O)NCCCO)c1OC -5.7%, COC(=O)c1sccc1NC(=O)Nc1ccccc1F -3.3%, CC1(C)C(=O)OC(/C=C\c2ccccc2)C(C)(C)C1=O (stereo not drawn) 6.83%, O=C(/C=C/c1ccc(F)cc1)NC(=S)N1CCCCC1c1cccnc1 (stereo not drawn) 1.74%, COc1cc2c(cc1OC)C1(CCCC1)CNC2c1cccc([N+](=O)[O-])c1 (stereo not drawn) -2.35%, O=C(NCCO)c1ccc(Cl)c(Cl)c1 -1.25%, N#C/C(=C\c1ccc(O)c(O)c1)C(=O)NCCCc1ccccc1 25.2%, CSCC[C@H](NC(=O)OC(C)(C)C)C(=O)N1CCC(C(=O)N[C@@H](C)C(=O)O)CC1 -16%, Cc1cc(-c2nn(-c3ccccc3F)cc2CN2CCCC(O)C2)c(C)s1 (stereo not drawn) -12.6%, COCCCNc1nc2c([nH]1)c(=O)[nH]c(=O)n2C 13.3%, CC(C)Oc1ccc2c(=O)c(-c3ccccc3)coc2c1 2.38%, O=C(Nc1cccc(Oc2c(F)c(F)c(F)c(F)c2F)c1)N1C[C@@H]2C[C@@H](C1)c1cccc(=O)n1C2 -6.11%, CCCCC[C@H](O)/C=C/C1=C(CCCCCCC(=O)O)C(=O)CC1 1.77%, CC(=O)OC[C@H]1O[C@@H](Sc2cccc3cccnc23)[C@H](OC(C)=O)[C@@H](OC(C)=O)[C@H]1OC(C)=O -0.13%, COc1cc(OC)cc(C(C)=O)c1 -2.85%, Nc1ccc2nc(Cc3ccccc3)[nH]c2c1 -0.76%, COc1ccc2c(c1)[N+](C)(C)C(C)(C)C=C2C -11.1%, COc1ccc(CCN(C)Cc2nc(Cc3ccc(OC)c(OC)c3)no2)cc1OC 2.64%, N=c1c[n+](N2CCOCC2)[n-]o1 3.46%, CCCc1cc(=O)[nH]c(=S)[nH]1 -5.08%, COC(=O)c1ccccc1NC(=O)c1ccc(COc2ccc3c(c2)CCC3)cc1 0.16%, CC1(C)Cc2ccccc2-c2nc(-c3ccccc3)oc(=O)c21 -10.6%, Cc1cc(=O)oc2c(CN(C)Cc3ccccc3)c(O)ccc12 -2.59%, CC1=NN(c2ccccc2)C(=O)C1 -6.32%, CCOc1ccc2ccccc2c1C(=O)N[C@@H]1C(=O)N2[C@@H]1SC(C)(C)[C@@H]2C(=O)O 17.1%, O=C1CC2(CCCC2)CC(=O)N1CCCCN1CCN(c2ncccn2)CC1 -0.56%, Cc1ccc(C2=NOC(=O)/C2=C\C=C\c2ccccc2)cc1 13%, COc1ccc2c3c([nH]c2c1)C1(NCC3)C(=O)Nc2ccccc21 (stereo not drawn) 10.3%, CC1(C)S[C@@H]2[C@H](NC(=O)Cc3ccccc3)C(=O)N2[C@H]1C(=O)O 1.23%, COc1cc2cc(C(=O)O)[nH]c2c(OC)c1OC -16.9%, Clc1cc(-c2ccc(/C=N/n3cnnc3)o2)ccc1Br 0.75%

From PubChem BioAssay
